NS1 inh: inhibitors of influenza NS1 protein function | Potency, µM (top dose mostly 46.1 µM), for inactives: top-dose activity, positive = more growth | hit rate 0.4% among 270,000 | AID 2326; calls by dose curve; note: potency is the fitted concentration of half-maximal effect; actives are rising curves; nearly all actives have a fitted effect of over 50% in size
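A cell-based growth assay was used: compounds that relieve NS1-induced slow growth of budding yeast raise OD600. Assay medium was yeast nitrogen base with ammonium sulphate and -URA supplement, pH 6.0, with 2% galactose.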
CHX counter: counter-screen for Shiga toxin inhibitors: cycloheximide protein synthesis inhibition; hit rate 12% among 300,000; cell reporter, cycloheximide protein synthesis inhibition counterscreen; AID 2314; max response, %; in the data active = max response mostly above about 13%, no sharp cut-off; inactive = mostly below about 14%; note: read at 38.3 µM for the half of the compounds with a filed dose; 0% is about no effect
LmPK inhibitor: inhibitors of Leishmania mexicana pyruvate kinase. hit rate 0.37% among 290,000. Potency, µM (titrated, usually from 57.5 µM), without a hit: top-dose activity change, negative = inhibition, actives largely listed as inhibitors. Q27686. purified LmPK, Kinase-Glo ATP luminescence, 1 h; note: potency is the fitted concentration of half-maximal effect; % is set by controls: 0 for no effect and ±100 for the full control effect
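In 50 mM imidazole pH 7.2 with 7 mM MgCl2, LmPK (0.1 nM) turned over PEP (0.5 mM) and ADP (0.1 mM) for 1 h at room temperature. Luciferase read-out of ATP.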
Shiga toxin inh: Shiga toxin inhibition | Vero cells, Shiga toxin protein synthesis inhibition reporter | inhibition, % at 38.7 µM | hit rate 9.2% among 290,000 | AID 2315; in the data active = inhibition mostly above about 28%, no sharp cut-off; inactive = mostly below about 43%; note: 0% is about no effect
FBPA Giardia inh: inhibitors of Giardia lamblia fructose-1,6-bisphosphate aldolase; purified Giardia FBPA; Potency, µM (highest dose often 59.6 µM), for inactives: at the highest dose activity, negative = inhibition, actives largely listed as inhibitors; hit rate 0.71% among 290,000; AID 2451; note: potency is the fitted concentration of half-maximal effect; % is set by controls: 0 for no effect and ±100 for the full control effect; nearly all actives have a fitted effect of over 55% in size
Target sequence (A8B2U2 whole entry, looked up): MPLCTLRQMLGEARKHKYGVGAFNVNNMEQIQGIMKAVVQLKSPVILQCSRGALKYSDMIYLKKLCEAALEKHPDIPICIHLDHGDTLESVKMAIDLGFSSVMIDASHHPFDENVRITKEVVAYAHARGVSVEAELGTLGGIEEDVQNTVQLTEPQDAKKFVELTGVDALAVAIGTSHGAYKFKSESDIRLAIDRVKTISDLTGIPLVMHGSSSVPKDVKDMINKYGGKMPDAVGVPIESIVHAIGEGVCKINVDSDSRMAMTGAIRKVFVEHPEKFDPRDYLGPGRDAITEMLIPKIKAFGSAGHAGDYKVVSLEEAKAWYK
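40 nM FBPA preincubated 10 min at RT with compound (up to 57.5 uM final), then substrate plus GAPDH/TPI/NAD/arsenate coupling and diaphorase/resazurin added. Fluorescence read after 20 min at RT, 525/598 nm.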
Starred values were filed as active, the others as inactive; i = inactive; ? = inconclusive; nt = no result given; + = active, no number; [ ] = another dose, or the depositor's remark. This is a sample that favours compounds with a hit; in the whole collection about 14% have one here. Unless noted, calls come from the whole dose curve; as a rule, active = well fitted curve in the direction sought with a large enough effect; inconclusive = small, poorly fitted or top-dose-only effect, or another doubt; inactive = no such curve, though single readings can be large; an effect the other way counts as inactive or inconclusive.

SMILES | NS1 inh | CHX counter | LmPK inhibitor | Shiga toxin inh | FBPA Giardia inh
C/C(=N\Nc1nccnc1Cl)c1ccc(O)c(C)c1 | 1.5% | 28.1* | 9.2% | nt | ?
CCOC(=O)N/N=C/c1ccc(F)cc1F | -8.3% | 30.4* | -3.0% | 57.2* | 0.4%
CC1=Nc2ccccc2N=C(NC(=O)CN2CCN(c3ccc(F)cc3)CC2)C1c1ccccc1 (stereo not given) | -12.3% | -2.3 | 4.1% | 16.1 | -4.1%
CSc1cccc(NC(=O)C(C)Sc2ccc(C)cc2)c1 (stereo not given) | -3.8% | 9.3 | 3.7% | 4.5 | 6.9%
Cc1ccccc1Cn1c(NC2CCCC2)nc2c1c(=O)[nH]c(=O)n2C | 9.0% | -4.1 | -0.6% | -2.5 | -3.1%
O=C(N/N=C/C(Br)=C/c1ccccc1)NC1CCCCC1 | 0.5% | 49.8* | 2.5% | 96.6* | -1.7%
O=C1C=C(N2CCCCCC2)C(=O)N1c1ccc(Cl)cc1 | -0.9% | 62.3* | 0.5% | 175.7* | 7.2%
Cc1cc(=O)n2c(nc3ccccc32)[nH]1 | 7.2% | -2.5 | 8.0% | 11.6 | -16.2%
COc1ccccc1Oc1ccc2c(c1)C(=O)N(c1cccc3ncccc13)C2=O | 22.7% | 41.4* | 1.1% | 65.8* | -0.5%
CN(Cc1ccccc1)C(=O)c1ccc2c(c1)OCCO2 | -6.7% | 11.4 | 6.4% | 14.6 | 0.5%
Cc1ccn2cc(CSc3ccccc3)nc2c1 | -21.6% | 47.1* | -26.2% | 111.2* | -11.3%
Cc1cc(C)c2c(n1)SCC(=O)N2CC(=O)Nc1ccc(Br)c(C)c1 | -2.5% | -2.4 | 7.8% | -3.8 | 7.6%
Cc1cc(C(=O)NNC(=O)c2ccc(Cl)cc2)no1 | -0.9% | 14.7 | -8.1% | 14.9 | 0.6%
c1ccc(CN2COc3c(ccc4c5c(ccc34)CN(Cc3ccccc3)CO5)C2)cc1 | -2.6% | nt | nt | nt | nt
O=C(Cc1ccccc1)NCC(=O)N1CCN(c2ccccc2F)CC1 | -7.0% | 5.5 | 0.9% | -1.9 | nt
O=C(NCc1csc(-c2cccs2)n1)C1CCC1 | -2.1% | 37.5* | 2.6% | 48.0* | -3.2%
CCOc1cc(/C=C2/C(=N)N3N=C(C)SC3=NC2=O)ccc1OS(=O)(=O)c1ccc(C)cc1 | 20.3% | -6.8 | 0.1% | 23.0 | 4.1%
Cc1ccc(-c2cc(Cc3ccccc3)c(=O)[nH]n2)cc1 | 3.3% | 11.0 | 3.7% | 34.0 | 9.7%
CC(C)(C)N1C(=O)c2ccc(C(=O)Nc3ccc(O)cc3)cc2C1=O | 4.4% | 23.3* | -1.0% | 45.6* | 10.7%
O=C(O)/C=C/c1cn(-c2ccccc2)nc1-c1cc2ccccc2oc1=O | 2.3% | 22.3* | 2.5% | 41.5* | 6.5%
Nc1c2c(nc3ccc(Br)cc13)N(c1ccccc1)CC2 | -9.4% | 12.9 | -14.2% | 34.2 | ?
CCc1nnc(NC(=O)c2ccc(-c3ccccc3F)o2)s1 | nt | 22.1* | -7.7% | 28.3 | -2.9%
CC(O)CNc1nc2sc3c(c2c(=O)n1CCc1ccccc1)CCCCC3 (stereo not given) | 11.6% | 17.7* | 2.3% | 29.3 | -10.3%
CCOc1ccc(CNCc2cccnc2)cc1 | 1.9% | -1.1 | -2.3% | 2.3 | 4.3%
O=C(Nc1ccc(C(F)(F)F)cc1)c1ccc2nc[nH]c2c1 | -52.3% | 22.8* | -1.0% | 54.1* | 11.3%
SMILES | NS1 inh | CHX counter | LmPK inhibitor | Shiga toxin inh | FBPA Giardia inh
Cc1ccc([N+](=O)[O-])c(C(=O)N/N=C/c2cccs2)c1 | -10.7% | 21.8* | 3.0% | 48.3 | -0.8%
COc1ccc(NC(=O)c2ccc3nc[nH]c3c2)cc1 | 4.3% | 38.1* | -0.7% | 62.0* | -3.7%
COc1ccccc1-c1n[nH]c(=S)n1-c1ccccc1 | -3.8% | 19.7* | -23.8% | 14.5 | -12.9%
CCCCc1nc2c(c3c1C[C@H](C)OC3)CN(C(=O)c1ccco1)CC2 | nt | nt | 0.1%[11.5 µM] | nt | 5.7%[12.9 µM]
Cc1ccc2c(c1)C(c1ccccc1)N(C(=O)c1ccc(Br)o1)CC(=O)N2 (stereo not given) | 24.6% | 5.0 | -0.5% | 12.7 | -19.6%
COC(=O)Nc1nnc(-c2ccccc2Cl)s1 | -80.2% | 25.8* | -1.7% | 65.1* | -1.7%
CCOc1ccccc1NC(=O)Nc1ccc(CC#N)cc1 | -10.6% | 17.2* | -3.6% | 28.5 | -13.5%
COc1cnc(-c2ccccn2)nc1Oc1ccccc1 | nt | 0.7 | 2.4% | -4.1 | -24.2%
COc1ccc(/C(O)=C2/C(=O)C(=O)N(CCN3CCOCC3)C2c2ccccn2)cc1OC (stereo not given) | 8.4% | 25.1* | 4.5% | 64.4* | ?
CC(C)Cc1ccc(/C=C/C(=O)NC2CC2)cc1 | -32.2% | 71.4* | -1.0% | 112.4* | 5.5%
Clc1ccc(CNc2cnccn2)cc1 | nt | 1.5 | -2.1% | 6.5 | 0.5%
Cc1ccc(Cl)cc1N1CCN(S(=O)(=O)c2ccc3c(c2)NC(=O)C(C)C(=O)N3)CC1 (stereo not given) | 15.4% | -4.7 | 1.7% | -7.0 | 11.4%
O=C(NCc1cccs1)c1cc2c(s1)CCCC2 | -38.0% | 45.1* | -10.2% | 85.8* | -10.1%
CC1(C)CC(NC(=O)COc2ccc3c4c(c(=O)oc3c2)CCCC4)CC(C)(C)N1 | 13.8% | -1.7 | 5.5% | -16.5 | 4.6%
CCN1CCN(Cc2ccc(NC(=O)c3ccc(C)c(NC(=O)c4cccc5[nH]ccc45)c3)cc2C(F)(F)F)CC1 | -7.8% | 52.5* | 7.0% | 93.6* | -5.5%
Cc1cccc(OCC(=O)NCCNC(=O)c2ccco2)c1 | -8.5% | -4.8 | -5.3% | -4.9 | 12.4%
CC(C)C(=O)N[C@@H]1CCCN1C(=O)/C=C\c1ccccc1 | nt | nt | nt | nt | -0.7%[12.9 µM]
CCOc1ccc(/C=N/NC(=O)c2ccc(Cn3cc(Br)cn3)o2)cc1 | -9.5% | 28.0* | -1.1% | + | -0.8%
O=C(Nc1ccc(CN2CCOCC2)cc1)c1cc(Br)ccc1Cl | -10.9% | 3.0 | 5.7% | 10.4 | -6.6%
COc1ccc(-c2nc3cnc(OCc4ccccc4)nc3n(CCC#N)c2=O)cc1 | nt | nt | nt | nt | 7.4%
COc1ccc(S(=O)(=O)CC(=O)c2cc(C)c(O)c(C)c2)cc1 | 3.3% | 0.5 | -1.9% | 6.8 | 5.0%
c1csc(C2Nc3ccccc3-c3nc4ccccc4n32)c1 (stereo not given) | -48.5% | 51.8* | -3.1% | 123.6* | -3.0%
CCOc1cc(S(=O)(=O)N2CCN(C(=O)c3ccco3)CC2)ccc1F | -15.8% | -2.1 | -1.4% | -6.1 | 17.9%
COc1ccc(C(=O)C2CCCN(C(=O)c3n[nH]c4c3CCCC4)C2)cc1OC (stereo not given) | 0.4% | 16.1* | -4.2% | 29.9 | 2.3%
COc1cccc(-c2cc(C(=O)Nc3cc(C)on3)no2)c1 | -10.0% | 14.5 | 3.0% | 19.4 | -0.8%
SMILES | NS1 inh | CHX counter | LmPK inhibitor | Shiga toxin inh | FBPA Giardia inh
Cc1cccc(N(C(=O)CCC(=O)Nc2cc(C)on2)C(C(=O)NC2CCCC2)c2ccc(C)o2)c1 (stereo not given) | -0.2% | 26.0* | 1.4% | 28.4* | 0.0%
O=C(Nc1nc2ccccc2s1)c1ccc(Cl)s1 | -33.5% | 31.6* | 8.2% | 85.8* | -5.5%
COc1cnc(-c2ccccn2)nc1N(C)c1ccccc1 | -64.4% | 48.0* | -2.0% | 66.5* | -0.9%
COc1ccc(-n2nnnc2SCC(=O)Nc2cccc(O)c2)cc1 | 15.2% | 0.2 | -0.2% | nt | 2.2%
S=C(Nc1ccc(Cl)cc1)Nc1ccc2c(c1)OCCO2 | -18.7% | 38.6* | -1.3% | 58.5* | nt
O=C(O)c1ccccc1C(=O)Nc1n[nH]c(=S)s1 | 4.0% | -3.0 | 3.4% | -6.1 | 9.98µM*
Oc1ccc(Cc2nccc3cc(O)c(O)cc23)cc1O | -5.4% | nt | nt | nt | nt

Source: PubChem
